# According to PubChem BioAssay (NCATS):
# Where “and” joins values, the source holds several entries; their conditions need not be identical. Identical values can stand only once. Inconclusive results are not listed. Where a call stands in place of a potency, no number is given. A number with no mark means an inactive call. Calls of active or inactive are those of the source. The call rests on the fitted dose curve; in most records, active means well fitted curve in the direction sought with a large enough effect; inconclusive means small, poorly fitted or top-dose-only effect, or another doubt; inactive means no such curve, though single readings can be large; an effect the other way counts as inactive or inconclusive.
# Assays:
# [1] = system: CRL-7250; assay: Cytotoxic Profiling of Annotated Libraries Using Quantitative High-Throughput Screening (AID 1296008); conditions: Five cell lines viability, CellTiter-Glo ATP luminescence, 48-72 h; max response: stronger effect = lower value; further: nearly all actives have a fitted effect of over 60% in size; further: potency means the concentration at half of the fitted maximal effect
# How it was run: (§1)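 Compounds were pin-transferred onto cells and incubated 48 or 72 hr at 37 degree Celsius, 95% humidity. CellTiter-Glo was added, plates sat 10 min at room temperature, then ATP-coupled luminescence was imaged as the viability read-out.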
# [2] = system: HEK293; assay: as above; conditions: Five cell lines viability, CellTiter-Glo ATP luminescence, 48-72 h; max response: stronger effect = lower value
# How it was run: as §1
# [3] = system: HaCat; assay: as above; conditions: Five cell lines viability, CellTiter-Glo ATP luminescence, 48-72 h; max response: stronger effect = lower value
# How it was run: as §1
# [4] = system: KB-3-1; assay: as above; conditions: Five cell lines viability, CellTiter-Glo ATP luminescence, 48-72 h; max response: stronger effect = lower value
# How it was run: as §1
# [5] = system: NIH3T3; assay: as above; conditions: Five cell lines viability, CellTiter-Glo ATP luminescence, 48-72 h; max response: stronger effect = lower value
# How it was run: as §1
# [6] = system: HACAT; assay: qHTS assay to identify novel small-molecules to repurpose for Merkel cell carcinoma treatment (AID 1296009); conditions: MCC and control cell lines, CellTiter-Glo viability, 72 h; further: nearly all actives have a fitted effect of over 60% in size
# How it was run: (§2)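 Viability readout: ATP luminescence (CellTiter-Glo) after 72 hr drug exposure at 37 degree celsius. Dose-response format was 8 points for NPC and 11 points for MIPE; data normalized to in-plate controls.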
# [7] = system: MCC-13; assay: as above; conditions: MCC and control cell lines, CellTiter-Glo viability, 72 h; series mostly up to 46 µM
# How it was run: as §2
# [8] = system: MCC-26; assay: as above; conditions: MCC and control cell lines, CellTiter-Glo viability, 72 h; series mostly up to 46 µM
# How it was run: as §2
# [9] = system: MKL-1; assay: as above; conditions: MCC and control cell lines, CellTiter-Glo viability, 72 h; series mostly up to 46 µM
# How it was run: as §2
# [10] = system: NIH3T3; assay: as above; conditions: MCC and control cell lines, CellTiter-Glo viability, 72 h; at 44.8 µM (top of the series) unless noted
# How it was run: as §2
# [11] = system: C33A; assay: Primary qHTS to identify gynecologic anti-cancer compounds using libraries of approved drugs and bioactive compounds (AID 1345084); conditions: Gynecologic cancer cell panel viability, ATPlite luminescence, 48 h; series mostly up to 57.5 µM; further: nearly all actives have a fitted effect of over 55% in size
# How it was run: (§3)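 ATP-based viability (ATPlite), 1,000 cells/well, 16 h pre-incubation, 48 h compound at 37 C, 5% CO2, 15 min RT before read.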
# [12] = system: CAOV3; assay: as above; conditions: Gynecologic cancer cell panel viability, ATPlite luminescence, 48 h; series mostly up to 57.5 µM
# How it was run: as §3
# [13] = system: CASKI; assay: as above; conditions: Gynecologic cancer cell panel viability, ATPlite luminescence, 48 h; series mostly up to 57.5 µM
# How it was run: as §3
# [14] = system: Es-2; assay: as above; conditions: Gynecologic cancer cell panel viability, ATPlite luminescence, 48 h; series mostly up to 57.5 µM
# How it was run: as §3
# [15] = system: MKL-2; assay: qHTS assay to identify novel small-molecules to repurpose for Merkel cell carcinoma treatment (AID 1296009); conditions: MCC and control cell lines, CellTiter-Glo viability, 72 h; series mostly up to 46 µM; further: nearly all actives have a fitted effect of over 60% in size
# How it was run: as §2
# [16] = system: UISO; assay: as above; conditions: MCC and control cell lines, CellTiter-Glo viability, 72 h; series mostly up to 46 µM
# How it was run: as §2
# [17] = system: WaGa; assay: as above; conditions: MCC and control cell lines, CellTiter-Glo viability, 72 h; series mostly up to 46 µM
# How it was run: as §2
# [18] = system: TAB165; assay: qHTS profiling for inhibitors of Plasmodium falciparum proliferation (AID 504749); further: nearly all actives have a fitted effect of over 60% in size; conditions: P. falciparum in erythrocytes, SYBR Green DNA, 72 h; series mostly up to 28.7 µM
# How it was run: (§4)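 Quantitative HTS: compounds pinned into medium, infected erythrocytes added (0.3% parasitemia, 2.5% hematocrit), 72 h culture at 37 C under 5% CO2. Saponin/Triton lysis with SYBR Green I, overnight RT, then fluorescence read.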
# [19] = system: W2; assay: as above; conditions: P. falciparum in erythrocytes, SYBR Green DNA, 72 h; series mostly up to 28.7 µM
# How it was run: as §4
# [20] = at 44.8 µM (top of the series) unless noted
compound,measurement,setting,value
CN(C)C(=O)c1ccc(S(=O)(=O)c2ccc(NC(=O)[C@@](C)(O)C(F)(F)F)c(Cl)c2)cc1,Potency,[1],5.26 µM (active) and 5.8 µM (active)
same,Potency,[2],3.72 µM (active)
same,max response,[3],-8.31%
same,outcome,[3],inactive
same,max response,[4],-27.1% and -22.5%
same,outcome,[5],inactive
same,outcome,[6]; [20],inactive
same,Potency,[7],inactive
same,Potency,[8],inactive
same,Potency,[9],inactive
same,outcome,[10],inactive
same,Potency,[11],inactive
same,Potency,[12],inactive
same,Potency,[13],inactive
same,Potency,[14],inactive
O=C(O)[C@@H](c1ccc(OCc2ccc3ccccc3n2)cc1)C1CCCC1,max response,[1],-8.88%
same,max response,[2],-13%
same,max response,[3],-16.3%
same,max response,[4],-4.52%
same,max response,[5],-0.267%
same,Potency,[7],inactive
same,Potency,[8],inactive
same,Potency,[9],inactive
same,Potency,[15],inactive
same,Potency,[16],inactive
same,Potency,[17],inactive
CCCn1c(=O)c2[nH]c(C34CC5CC3C[C@@H](C5)C4)nc2n(CCC)c1=O,outcome,[1],inactive
same,max response,[2],-11%
same,max response,[3],4.8%
same,max response,[4],5.05%
same,max response,[5],-0.656%
same,Potency,[7],inactive
same,Potency,[8],inactive
same,Potency,[9],inactive
same,Potency,[15],inactive
same,Potency,[16],inactive
same,Potency,[17],inactive
CC(C)(C)NCC(O)c1ccc(O)c(CO)c1 (stereo unspecified),max response,[1],-2.87% and 2.98%
same,max response,[2],-5.93% and 0.072%
same,outcome,[3],inactive
same,max response,[4],-0.699%
same,outcome,[5],inactive
same,outcome,[6]; [20],inactive
same,Potency,[7],inactive
same,Potency,[8],inactive
same,Potency,[9],inactive
same,Potency,[15],inactive
same,outcome,[10],inactive
same,Potency,[16],inactive
same,Potency,[17],inactive
same,Potency,[11],inactive
same,Potency,[13],inactive
same,Potency,[14],inactive
CC(C)(Sc1ccc(CCN(CCCCC2CCCCC2)C(=O)NC2CCCCC2)cc1)C(=O)O,max response,[1],-21.5% and -0.943%
same,max response,[2],4.49%
same,max response,[3],-19.6% and 1.18%
same,max response,[4],5.99%
same,outcome,[4],inactive
same,max response,[5],-1.54% and 3.22%
same,Potency,[7],inactive
same,Potency,[16],inactive
same,Potency,[11],inactive
same,Potency,[13],inactive
same,Potency,[14],inactive
CCC(=O)N[C@H]1CC[C@H](C(=O)N(C)c2ccc(-c3nc4ccccc4o3)cc2)C1,max response,[1],-6.63%
same,Potency,[2],20.9 µM (active)
same,outcome,[3],inactive
same,max response,[4],-16.3%
same,max response,[5],-2.14%
same,outcome,[6]; [20],inactive
same,Potency,[7],inactive
same,Potency,[8],inactive
same,Potency,[9],inactive
Nc1ccc(S(=O)(=O)Nc2ccnn2-c2ccccc2)cc1,Potency,[18],inactive
same,Potency,[19],inactive
same,outcome,[1],inactive
same,max response,[2],-2.4% and -5.26%
same,outcome,[3],inactive
same,max response,[4],-3.13% and 3.95%
same,max response,[5],4.45% and 3.04%
same,outcome,[6]; at 17.4 µM (top of the series),inactive
same,outcome,[6]; at 44.8 µM (top of the series),inactive
same,Potency,[7],inactive
same,Potency,[8],inactive
same,Potency,[9],inactive
same,Potency,[15],inactive
same,Potency,[16],inactive
same,Potency,[17],inactive
same,Potency,[11],inactive
same,Potency,[12],inactive
same,Potency,[13],inactive
same,Potency,[14],inactive
Cc1cc(SCc2sc(-c3ccc(C(F)(F)F)cc3)nc2C)ccc1OCC(=O)O,max response,[1],-3.25%
same,max response,[2],3.06% and 3.28%
same,max response,[3],-0.39% and 1.93%
same,max response,[4],0.144%
same,outcome,[4],inactive
same,outcome,[5],inactive
same,Potency,[7],inactive
same,Potency,[8],inactive
same,Potency,[9],inactive
same,Potency,[15],inactive
same,outcome,[10],inactive
same,Potency,[16],inactive
same,Potency,[17],inactive
same,Potency,[12],inactive
same,Potency,[13],inactive
same,Potency,[14],inactive
CCC(C)n1ncn(-c2ccc(N3CCN(c4ccc(OC[C@H]5CO[C@](Cn6cncn6)(c6ccc(Cl)cc6Cl)O5)cc4)CC3)cc2)c1=O (stereo partly specified),max response,[1],-2.71%
same,Potency,[2],2.82 µM (active)
same,max response,[3],1.24%
same,outcome,[3],inactive
same,max response,[4],-3.28% and -9.44% and -24.5%
same,max response,[5],-7.51%
same,outcome,[6]; [20],inactive
same,Potency,[7],inactive
same,Potency,[8],inactive
same,Potency,[9],inactive
same,Potency,[15],inactive
same,Potency,[16],inactive
same,Potency,[17],inactive
same,Potency,[11],inactive
same,Potency,[12],inactive
same,Potency,[13],inactive
same,Potency,[14],inactive
C1COC(NC(C2CC2)C2CC2)=N1,Potency,[19],inactive
same,max response,[1],1.84% and -1.88%
same,max response,[2],3.3% and -8.9%
same,max response,[3],1.37% and -11.9%
same,outcome,[4],inactive
same,outcome,[5],inactive
same,Potency,[7],inactive
same,Potency,[8],inactive
same,Potency,[9],inactive
same,Potency,[15],inactive
same,outcome,[10],inactive
same,Potency,[16],inactive
same,Potency,[17],inactive
same,Potency,[11],inactive
same,Potency,[12],inactive
same,Potency,[13],inactive
same,Potency,[14],inactive
Clc1cccc(Cl)c1NC1=NCCN1,Potency,[18],inactive
same,Potency,[19],inactive
same,max response,[1],0.663% and -4.74%
same,max response,[2],-3.7% and -4.57%
same,outcome,[3],inactive
same,outcome,[4],inactive
same,outcome,[5],inactive
same,outcome,[6]; [20],inactive
same,Potency,[7],inactive
same,Potency,[8],inactive
same,Potency,[9],inactive
same,Potency,[15],inactive
same,outcome,[10],inactive
same,Potency,[16],inactive
same,Potency,[17],inactive
same,Potency,[11],inactive
same,Potency,[12],inactive
same,Potency,[13],inactive
same,Potency,[14],inactive
